Laboratory results reported in PubChem BioAssay (NCI).
About 79,000 compounds went through this panel and 15% of them were active in at least one assay; those are over-represented in the sample as a whole. A number with no mark means an inactive call. The source made the active and inactive calls. Rule as the data show it: active = growth inhibition above about 70%; inactive = the rest.

How the values were obtained:
[1] = NCI Yeast Anticancer Drug Screen. Data for the rad50 strain (AID 155);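 also: 0% = growth of vehicle-only cultures of the same strain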; details: S. cerevisiae rad50 strain growth inhibition, hits give high values
Procedure, shortened: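 Readout: growth inhibition relative to vehicle-treated cultures. Compound exposure was carried out in a genetically defined yeast strain deficient in DNA damage repair.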

[2] = NCI Yeast Anticancer Drug Screen. Data for the mec2-1 strain (AID 157); details: S. cerevisiae mec2-1 strain, hits give high values
Procedure, shortened: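 Readout is yeast growth inhibition, normalised to vehicle-treated controls, in the mec2-1 strain exposed to compound.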

[3] = NCI Yeast Anticancer Drug Screen. Data for the sgs1 mgt1 strain (AID 161);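 also: 0% = growth of cultures given vehicle only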; details: S. cerevisiae sgs1 mgt1 strain, hits give high values
Procedure, shortened: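 Percent growth inhibition was derived by comparing compound-exposed mutant yeast with vehicle-exposed cultures. The strain carries alterations in DNA damage repair.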

[4] = NCI Yeast Anticancer Drug Screen. Data for the cln2 rad14 strain (AID 165);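 also: 0% = growth equal to vehicle treated cultures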; details: S. cerevisiae cln2 rad14 strain, hits give high values
Procedure, shortened: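 Relative to vehicle controls, growth inhibition of compound-treated cln2 rad14 yeast was recorded.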

[5] = NCI Yeast Anticancer Drug Screen. Data for the bub3 strain (AID 167); details: S. cerevisiae bub3 mutant strain, hits give high values
Procedure, shortened: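 Readout: yeast growth inhibition, expressed relative to vehicle-only wells. The test organism is a mutant strain from a panel with lesions in DNA repair or checkpoint genes.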

[6] = NCI Yeast Anticancer Drug Screen. Data for the mlh1 rad18 strain (AID 175); details: S. cerevisiae mlh1 rad18 strain growth inhibition, hits give high values
Procedure, shortened: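 Test agents were incubated with a yeast strain of defined genotype (DNA damage repair defect). Inhibition of growth was derived by comparison with vehicle-exposed cultures.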

[7] = at 5.0 µM (retest, dose inferred, filed as 0.5)
[8] = at 50.0 µM (retest, dose inferred, filed as 5.0)

Row | Compound | growth inhibition [1, 7] | growth inhibition [1, 8] | growth inhibition ([1]; at 50.0 µM) | growth inhibition [2, 7] | growth inhibition [2, 8] | growth inhibition ([2]; at 50.0 µM) | growth inhibition [3, 7] | growth inhibition [3, 8] | growth inhibition ([3]; at 50.0 µM) | growth inhibition [4, 7] | growth inhibition [4, 8] | growth inhibition ([4]; at 50.0 µM) | growth inhibition [5, 7] | growth inhibition [5, 8] | growth inhibition ([5]; at 50.0 µM) | growth inhibition [6, 7] | growth inhibition [6, 8] | growth inhibition ([6]; at 50.0 µM)
1 | COc1c2c(cc3ccc(=O)oc13)C(Cl)C(Cl)O2 (stereo not given) | 7% | 97% (active) | 77.7% (active) | 4% | 98% (active) | 84.8% (active) | 10% | 98% (active) | 92.8% (active) | -16% | 97% (active) | 18.9% | 9% | 98% (active) | 91.2% (active) | 14% | 97% (active) | 97.7% (active)
2 | CC(C)(C)c1ccc(-c2nc3ccccc3c(=O)o2)cc1 | -3% | 20% | 55.7% | -1% | 41% | 53.1% | 14% | 74% (active) | 87.2% (active) | -2% | 40% | 61% | -1% | 86% (active) | 89.8% (active) | -3% | 55% | 85% (active)
3 | c1ccc2nc(C[n+]3cccc4ccccc43)ccc2c1 | 86% (active) | 99% (active) | 97.5% (active) | 73% (active) | 99% (active) | 97.8% (active) | 70% (active) | 97% (active) | 58.4% | 72% (active) | 99% (active) | 80% (active) | 64% | 98% (active) | 97.9% (active) | 73% (active) | 98% (active) | 97.1% (active)
4 | O=C1C(Cl)=C(c2ccc([N+](=O)[O-])cc2)C(=O)c2c(O)cccc21 | 79% (active) | 95% (active) | 90% (active) | 100% (active) | 99% (active) | 93.3% (active) | 28% | 95% (active) | 91.7% (active) | 82% (active) | 97% (active) | 90% (active) | 99% (active) | 94% (active) | 90.8% (active) | 99% (active) | 97% (active) | 88.3% (active)
5 | CC(Nc1ccc(S(=O)(=O)Nc2ncccn2)cc1)c1ccc2cccnc2c1O (stereo not given) | 38% | 99% (active) | 99.5% (active) | 2% | 99% (active) | 99.5% (active) | 11% | 99% (active) | 98.5% (active) | 19% | 99% (active) | 96.7% (active) | 11% | 99% (active) | 99.3% (active) | 14% | 98% (active) | 99.2% (active)
6 | O=[N+]([O-])c1cc(C(F)(F)F)ccc1SSc1ccc(C(F)(F)F)cc1[N+](=O)[O-] | 45% | 86% (active) | 60.9% | 39% | 88% (active) | 50% | 42% | 93% (active) | 68.5% | 42% | 64% | 54.7% | 42% | 92% (active) | 66.7% | 59% | 88% (active) | 58.4%
7 | Cc1[nH]c2ccccc2c1C(C)CC(O)c1ccccc1 (stereo not given) | 5% | 68% | 95% (active) | -4% | 73% (active) | 85.5% (active) | 2% | 62% | 90.2% (active) | 11% | 29% | 95.8% (active) | 3% | 67% | 88.7% (active) | 8% | 88% (active) | 95.2% (active)
8 | CCOc1ccc2nc([NH-])sc2c1.CCOc1ccc2nc([NH-])sc2c1.[Cl][Pt+2][Cl] | -1% | -1% | 26.4% | -1% | 4% | 35.5% | -1% | 15% | 47.8% | -2% | -7% | 17.9% | -2% | -6% | -4.85% | -2% | 3% | 62.1%
9 | CN1C(=O)OC(C)(c2ccccc2)C1=O (stereo not given) | -3% | 4% | -14.7% | -2% | -3% | -1.1% | -2% | 0% | -13.6% | 2% | -1% | 78% (active) | 2% | -7% | -11.8% | 0% | 8% | -2.55%
10 | O=C(Nc1ccccc1)c1ccccc1O | 2% | 93% (active) | 86.2% (active) | -2% | 91% (active) | 79.5% (active) | 2% | 87% (active) | 92.6% (active) | -3% | 84% (active) | 73.8% (active) | -2% | 92% (active) | 86% (active) | -4% | 98% (active) | 97.2% (active)
